# Laboratory results reported in paper PMC9838217, “Structure of SALL4 zinc finger domain reveals link between AT-rich DNA binding and Okihiro syndrome”.
# Where a chain is given by its changes, count along the chain named.
# Target: T1, SALL4 ZFC4 R900W (HT-SELEX) (Mus musculus, UniProt Q8BX22 870-940, R900W)
# T1 sequence: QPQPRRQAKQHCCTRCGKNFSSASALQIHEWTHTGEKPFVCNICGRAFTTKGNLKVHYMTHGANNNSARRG
# Test: HT-SELEX; high values mean tight binding
# Conditions: protein: recombinant; vector His6-GST; dsDNA, one strand shown
# Method in brief: (§1)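 Purified recombinant mouse SALL4 zinc finger cluster 4 (residues 870–940, 1 µg) was incubated with library DNA (1.5 µg first cycle, 200 ng later) in 100 µl buffer (10 mM Tris–HCl pH 7.5, 50 mM NaCl, poly(dI-dC), DTT) for 10 min at room temperature. Ni2+ bead-captured complexes were washed, PCR-amplified and reselected for up to 6 cycles, in triplicate, then MiSeq-sequenced and scanned for 6-mers. Binding signal is each canonical k-mer's read fraction as fold change versus the initial random library.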
row,Sequence,binding signal [fold-change vs cycle 0]
1,ACGAAA,1.12 ± 0.0308
2,AAACGA,1.16 ± 0.0331
3,ATTGTG,1.18 ± 0.0444
4,CTCAAA,1.2 ± 0.0701
5,AATACG,1.11 ± 0.0569
6,ATTTGG,1.09 ± 0.0268
7,GAGAGA,1.06 ± 0.0438
8,ATAGCA,1.21 ± 0.0922
9,ACTGAG,1.01 ± 0.0326
10,CAAATG,1.17 ± 0.0524
11,ACCAAT,1.33 ± 0.0357
12,CATAGA,1.37 ± 0.0567

# Target: T2, SALL4 ZFC4 G921D (HT-SELEX) (Mus musculus, UniProt Q8BX22 870-940, G921D)
# T2 sequence: T1 sequence with W31R, G52D
# Test: HT-SELEX; high values mean tight binding
# Conditions: protein: recombinant; vector His6-GST; dsDNA, one strand shown
# Method in brief: as §1
row,Sequence,binding signal [fold-change vs cycle 0]
1,ACTTCA,1.4 ± 0.125
2,AGCATA,1.26 ± 0.0447
3,AGGTAA,1.45 ± 0.089
4,AAACGA,1.16 ± 0.0214
5,ACATGT,1.4 ± 0.056
6,AATACC,1.3 ± 0.0234
7,GAGGAA,1.03 ± 0.0774
8,AGTCAG,0.958 ± 0.0631
9,AAGGAT,1.54 ± 0.145
10,GATCAA,1.36 ± 0.0523
11,CCTATA,1.35 ± 0.0515
12,AACTGA,1.35 ± 0.0948
13,AAGGTA,1.42 ± 0.11
14,AATCAG,1.32 ± 0.103
15,AAGATG,1.39 ± 0.12
16,AAGGGT,1.01 ± 0.0322
17,GAAAAC,1.19 ± 0.0327
18,ATGTAG,1.34 ± 0.129
19,AACTAG,1.31 ± 0.0994
20,CATGAA,1.36 ± 0.0809
21,CTCTTC,1.238 ± 0.012
22,AATCCT,1.47 ± 0.113
23,ACTAGG,1.01 ± 0.0534
